# Hits are enriched below; roughly 3% of the tested compounds scored in any of these assays.
# IP6K1 inhibitor: Primary qHTS assay for small molecule inhibitors of Inositol hexaphosphate kinase 1 (IP6K1). Inositol hexakisphosphate kinase 1 (Homo sapiens), Q92551. IP6K1 kinase, ADP-Glo luminescence, 2 h; hits give low values. activity change, % (series mostly up to about 58 µM). 140,000 compounds, 0.81% hits; in the data active means activity change below about -25%; further: on the % scale 0 is the no-effect control and ±100 the full control effect
#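 ADP-Glo luminescence measures ADP made by human IP6K1 during a 2 h RT reaction with ATP/IP6 (mix at 1.3 mM/130 uM); top library doses 57.5 and 19.1 uM final.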
# KDM5B inhibitor: Primary screen for KDM5B Histone Demethylases FDH-coupled qHTS. AID 1347165, 2019. Potency, µM (top dose mostly 57.7 µM), most hits filed as inhibitors. KDM5B demethylase, FDH-coupled NADH fluorescence (FDH is formaldehyde dehydrogenase). 220,000 compounds, 2.6% hits; further: potency means the concentration at half of the fitted maximal effect; 0% is about no effect; nearly all actives have a fitted effect of over 70% in size
# Target sequence (Q9UGL1 whole entry, looked up): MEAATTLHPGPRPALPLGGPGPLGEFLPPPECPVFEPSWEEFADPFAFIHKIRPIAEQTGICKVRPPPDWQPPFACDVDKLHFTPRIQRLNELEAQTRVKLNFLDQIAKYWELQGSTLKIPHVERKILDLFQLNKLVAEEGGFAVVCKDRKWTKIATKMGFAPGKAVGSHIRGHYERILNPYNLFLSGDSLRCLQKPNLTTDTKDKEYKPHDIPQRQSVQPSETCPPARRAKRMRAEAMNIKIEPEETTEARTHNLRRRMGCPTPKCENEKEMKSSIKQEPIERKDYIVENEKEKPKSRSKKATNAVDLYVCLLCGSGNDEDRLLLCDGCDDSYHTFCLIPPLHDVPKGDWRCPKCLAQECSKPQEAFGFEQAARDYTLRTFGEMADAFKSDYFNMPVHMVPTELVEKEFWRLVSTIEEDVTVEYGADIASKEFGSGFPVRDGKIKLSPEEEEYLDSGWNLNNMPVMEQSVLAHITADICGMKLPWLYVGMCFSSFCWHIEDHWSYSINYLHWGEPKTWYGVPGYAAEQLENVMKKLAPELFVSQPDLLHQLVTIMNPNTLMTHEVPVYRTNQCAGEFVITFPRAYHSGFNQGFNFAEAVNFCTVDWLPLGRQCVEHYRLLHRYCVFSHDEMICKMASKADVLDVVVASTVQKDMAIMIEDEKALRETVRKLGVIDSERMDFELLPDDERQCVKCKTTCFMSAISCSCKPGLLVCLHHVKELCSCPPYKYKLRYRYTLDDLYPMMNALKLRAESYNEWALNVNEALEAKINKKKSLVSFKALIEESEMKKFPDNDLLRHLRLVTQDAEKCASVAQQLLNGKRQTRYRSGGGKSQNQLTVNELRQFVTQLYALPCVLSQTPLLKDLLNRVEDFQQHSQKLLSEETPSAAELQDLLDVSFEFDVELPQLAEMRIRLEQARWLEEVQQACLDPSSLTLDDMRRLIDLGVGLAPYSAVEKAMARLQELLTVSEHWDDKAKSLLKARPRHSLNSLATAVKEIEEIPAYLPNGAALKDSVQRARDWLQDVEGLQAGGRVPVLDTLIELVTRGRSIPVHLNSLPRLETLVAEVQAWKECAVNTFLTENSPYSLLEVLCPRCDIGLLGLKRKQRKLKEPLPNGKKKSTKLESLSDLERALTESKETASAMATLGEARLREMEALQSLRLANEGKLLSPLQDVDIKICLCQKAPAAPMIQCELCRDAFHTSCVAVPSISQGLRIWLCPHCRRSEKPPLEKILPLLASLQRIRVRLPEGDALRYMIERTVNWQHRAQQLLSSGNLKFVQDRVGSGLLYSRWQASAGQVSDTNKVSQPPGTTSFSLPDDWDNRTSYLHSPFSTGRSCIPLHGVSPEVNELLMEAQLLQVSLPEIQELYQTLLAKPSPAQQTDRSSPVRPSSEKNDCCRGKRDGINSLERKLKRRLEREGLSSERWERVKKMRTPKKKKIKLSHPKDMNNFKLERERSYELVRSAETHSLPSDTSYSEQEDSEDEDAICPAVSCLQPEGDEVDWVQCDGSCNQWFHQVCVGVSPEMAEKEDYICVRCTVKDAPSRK
#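 Measured: NADH fluorescence change, 30 min, RT. System: KDM5BΔAP 200 nM final, H3K4me3 peptide, α-KG, Fe(II), ascorbate, NAD⁺ plus FDH, pH 7.5 HEPES. Compounds: titrated, 10 min pre-incubation with enzyme.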
# SNCA expr inhib: Primary qHTS assay for inhibitors of alpha-synuclein gene (SNCA) expression. HEK-293 SNCA-luciferase knock-in, luminescence, 24 h. Potency, µM (doses to about 57.2 µM), without a hit: at the highest dose activity change, negative = inhibition, actives largely listed as inhibitors. 140,000 compounds, 0.17% hits. AID 1671194, 2021;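 further: potency means the concentration at half of the fitted maximal effect; plate controls were DMSO cells for no effect and cell-free wells for full effect; nearly all actives have a fitted effect of over 45% in size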
# HEK293 viab: GF-AFC viability counterscreen for inhibitors of alpha-synuclein gene (SNCA) expression | 150,000 compounds, 0.12% hits | HEK-293-SNCA-luc viability, GF-AFC fluorescence, 24 h | AID 1671193, 2021 | Potency, µM (top dose mostly 57.1 µM), without a hit: top-dose activity change, negative = cytotoxicity, actives largely listed as cytotoxic;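 further: potency means the concentration at half of the fitted maximal effect; 0% = DMSO-treated cells and -100% = medium-only wells without cells; nearly all actives have a fitted effect of over 30% in size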
#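 Cytotoxicity counterscreen: after 24 h compound treatment of genome-edited SNCA-luciferase HEK-293 cells, live-cell protease substrate GF-AFC read by fluorescence after 30 min; activity scaled between DMSO (0%) and medium-only (-100%), curves Hill-fitted.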
# IP6K1 inh cnf: Confirmatory qHTS assay for small molecule inhibitors of Inositol hexaphosphate kinase 1 (IP6K1); Potency, µM (highest dose often 49 µM), for the others: at the highest dose activity change, negative = inhibition, actives largely listed as inhibitors; recombinant IP6K1 kinase, ADP-Glo luminescence, 2 h; shares compounds with IP6K1 inhibitor; AID 1645852, 2021; 1,200 compounds, 13% hits; further: potency means the concentration at half of the fitted maximal effect; on the % scale 0 is the no-effect control and ±100 the full control effect; nearly all actives have a fitted effect of over 65% in size
# The depositor's hits bear a star; i = inactive; ? = inconclusive; nt = no result given; [ ] = another dose, or the depositor's remark. Unless noted, the call rests on the fitted dose curve; in most records, active means well fitted curve in the direction sought with a large enough effect; inconclusive means small, poorly fitted or top-dose-only effect, or another doubt; inactive means no such curve, though single readings can be large; an effect the other way counts as inactive or inconclusive.
SMILES,IP6K1 inhibitor,KDM5B inhibitor,SNCA expr inhib,HEK293 viab,IP6K1 inh cnf
COc1ccc(CCNC(=O)CS(=O)Cc2nc(-c3ccc(C)cc3)oc2C)c(OC)c1 (stereo unspecified),-25.7*,?,-1.2%,-9.4%,-5.8%
CC1(C(=O)Nc2ccc(F)c(Cl)c2)COCc2cnc(Nc3ccccc3)nc21 (stereo unspecified),8.8,?,?,11.6%[87.6 µM],nt
C=CCOc1c(OC)ccc2c1CN(C(C)C)C(=O)CCN2CC(O)COCc1ccco1 (stereo unspecified),2.4,nt,nt,nt,nt
O=c1cc(-c2ccc(O)c(O)c2)oc2cc(O)cc(O)c12,nt,nt,8.7%,-17.7%,nt
COCCN1Cc2ccc(Nc3cccnc3)nc2C(C)(C(=O)Nc2cccc(OC)c2)C1 (stereo unspecified),5.3,?,-15.5%,-8.4%,nt
CCC(C)NC(=O)CNC(=O)c1ccc(-c2cccc(C(F)(F)F)c2)cc1 (stereo unspecified),-4.7,nt,-12.5%,-19.5%[12.5 µM],nt
O=[S+]([O-])(NC1CCN(c2ccc3nnc(C4CC4)n3n2)C1)c1cccc(C(F)(F)F)c1 (stereo unspecified),20.1,nt,nt,nt,nt
NC(=O)NC1N=C([O][Al])NC1=O (stereo unspecified),-30.6*,nt,-36.5%[25.6 µM],-24.8%[23.9 µM],2.2%
O=C(NCCc1ccccc1F)c1ccc2nc(-c3cccnc3Cl)oc2c1,-1.0,nt,31.0%,5.2%,nt
Cc1[nH]c(/C=C2\C(=O)Nc3ccc(F)cc32)c(C)c1C(=O)NC[C@H](O)CN1CCOCC1,-5.2,nt,nt,-35.9%,36.3%
CCS(=O)(=O)N1CCC(Oc2ncccc2C(=O)N(C)C)C1 (stereo unspecified),26.5,i,8.1%,1.6%,nt
CC1(CNc2ccccc2)COc2ccc(C(=O)NCCc3cnc[nH]3)cc2N1 (stereo unspecified),-40.4*,?,-9.6%[87.6 µM],-1.8%[87.6 µM],?
CNC(=O)c1cc(C2CC2)nc2c1c(C1CCN([S+](=O)([O-])c3c(C)noc3C)C1)nn2C (stereo unspecified),-1.3,nt,nt,nt,nt
Cc1ccc(OCCCCn2cnc3ccccc32)cc1,-32.8*,?,14.3%,8.4%,?
CC(C)(C)c1ccc(NC(=O)O[C@@H]2CO[C@H]3[C@@H]2OC[C@@H]3Nc2nccc(-c3cccc(F)c3)n2)cc1,-3.5,?,-6.1%,4.1%,nt
Cc1cc(C)c(CNC(=O)c2cc(-c3cccnc3)cc3c2OCCN3C(C)C)c(=O)[nH]1,-24.5,?,10.4%[87.6 µM],?,nt
Cc1c(C)n(Cc2ccc(-c3ccccc3C(=O)O)cc2)c2ccc(C(=O)N[C@@H](C)c3ccc([N+](=O)[O-])cc3)cc12,-26.8*,nt,-11.9%,20.8%,?
Fc1cccc(Nc2ncc(-c3cncnc3)c3c2OCC3)c1,-11.1,nt,11.5%[87.6 µM],2.5%[87.6 µM],nt
COc1ccc(Nc2ccnc(N3CCCC(C(=O)NC4CCCC4)C3)n2)cc1 (stereo unspecified),7.0,nt,-6.1%,-13.2%[12.5 µM],nt
Cc1cc2cc(C(=O)N(C)Cc3ccc4nsnc4c3)ccc2o1,-31.6*,i,15.4%,-13.9%,?
O=C1CCN(C(=O)[C@@H]2CCCN2Cc2ccc(F)cc2F)CCCCCCN1,1.6,?,-12.6%,6.5%,nt
O=C1COc2ccc(-c3ccoc3)nc2CN1Cc1ccc(C(F)(F)F)cc1,-28.7*,35.5µM*,-20.1%[87.6 µM],-10.2%[87.6 µM],?
O=C(NCCCc1ccccc1)C1CCCN(Cc2cccc(-c3ccsc3)c2)C1 (stereo unspecified),1.3,nt,nt,nt,nt
O=c1cc(-c2ccccc2)oc2ccccc12,-29.8*,nt,205.6%,21.9%,?
O=C(NCC(F)F)C1CCCCN1Cc1ccc(-c2ccsc2)cc1 (stereo unspecified),-9.2,nt,29.4%,1.0%,nt
Cc1noc(C)c1-c1cc2c(cc(-c3ccccc3)n2C)c(N(C)C)n1,-3.1,i,-17.4%[87.6 µM],-3.0%[87.6 µM],nt
Cc1ccc(C)c(N2CCN(C(=O)c3c4c(nc5ccccc35)C(=O)N(C3CCCCC3)C4)CC2)c1,-31.2*,?,-4.1%,9.3%,-9.1%
COCCNc1nc(NCc2cccc(Cl)c2)c2cnn(C)c2n1,-39.1*,?,-24.0%,-19.3%,-6.7%

# Assay outcomes (PubChem)
